Results as given in PubChem BioAssay (EPA / NIEHS).
Results filed as inconclusive are left out. A structure can be active in one record and inactive in another. Active and inactive are the calls of the source. Rule for the calls, unless noted: active = hit-call score of the fitted dose curve at least 0.9, where 1 is the maximum; inactive = score below 0.9.

Tests used:
[1] = read-out: Monokine induced gamma interferon (MIG), CXCL9 (gene 4283); experiment: BSK_3C_MIG: BioMAP Diversity Plus: 3C Assay for Monokine induced gamma interferon (MIG) Biomarker Activity (AID 2283021); conditions: primary human endothelial cells (HUVEC); actives raise or lower the signal;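 for AC50: MIG protein level measured by immunoassay in the treated endothelial cultures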
In short: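 Endothelial primary cells (human umbilical vein) are dosed with test chemical in the 3C system. MIG levels are measured by ELISA at 24 h and fitted in both directions relative to DMSO.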

[2] = read-out: Matrix Metallopeptidase 1 (MMP1), MMP1 (gene 4312); experiment: BSK_BE3C_MMP1: BioMAP Diversity Plus: BE3C Assay for Matrix Metallopeptidase 1 (MMP1) Biomarker Activity (AID 2283024); conditions: primary human bronchial epithelial cells; actives raise or lower the signal
In short: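 MMP1 signal, measured by ELISA after a 24 h chemical exposure of human primary bronchial epithelial cells, is analysed with bidirectional fitting using DMSO as negative control.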

[3] = BSK_3C_Vis: BioMAP Diversity Plus: 3C Assay for Morphology Visualization (AID 2283025); conditions: primary human endothelial cells (HUVEC);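 note: fitted both ways so gain or loss versus DMSO counts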
In short: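 Morphology read by light microscopy serves as a background control for the multiplexed 3C assay in human umbilical vein endothelial cells, taken 24 h after dosing, with DMSO as the negative control and bidirectional curve fitting.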

[4] = read-out: Pselectin, SELP (gene 6403); experiment: BSK_4H_Pselectin: BioMAP Diversity Plus: 4H Assay for Pselectin Biomarker Activity (AID 2283026); conditions: primary human endothelial cells (HUVEC); actives raise or lower the signal
In short: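 Endothelial primary cells (human umbilical vein) are dosed, incubated 24 h, and assayed for surface P-selectin by ELISA; responses in either direction are fitted relative to the DMSO negative control.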

[5] = BSK_4H_SRB: Viability Assessment in the BioMAP Diversity Plus: 4H Assay (AID 2283027); conditions: primary human endothelial cells (HUVEC);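 note: cells exposed to compound for 24 h before staining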;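 for AC50: curves fitted both ways versus DMSO so AC50 may be loss or gain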
In short: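 HUVEC, 24 h post-dose; 10% TCA fix, 0.1% SRB stain, A560 nm. Total protein = overt cytotoxicity, parallel to biomarker read. Bidirectional fit vs DMSO baseline.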

[6] = BSK_BE3C_SRB: Viability Assessment in the BioMAP Diversity Plus: BE3C Assay (AID 2283028); conditions: primary human bronchial epithelial cells;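 for AC50: fitted both ways so AC50 may mark signal gain or loss versus DMSO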
In short: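 Primary human bronchial epithelium; chemical dosing, 24 h; 10% TCA fix, 0.1% SRB stain, A560; bidirectional fit vs DMSO baseline.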

[7] = read-out: Thrombomodulin, THBD (gene 7056); experiment: BSK_3C_Thrombomodulin: BioMAP Diversity Plus: 3C Assay for Thrombomodulin Biomarker Activity (AID 2283029); conditions: primary human endothelial cells (HUVEC); actives raise or lower the signal
In short: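 Endothelial cells from umbilical vein are dosed with test chemical and incubated 24 h. Thrombomodulin is then quantified by ELISA, with DMSO serving as negative control and activity baseline.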

[8] = read-out: Urokinase-type plasminogen activator receptor (uPAR), PLAUR (gene 5329); experiment: BSK_4H_uPAR: BioMAP Diversity Plus: 4H Assay for Urokinase-type plasminogen activator receptor (uPAR) Biomarker Activity (AID 2283030); conditions: primary human endothelial cells (HUVEC); actives raise or lower the signal
In short: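 HUVEC, 24 h post-dose; uPAR by ELISA; bidirectional fit vs DMSO baseline.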

[9] = read-out: Vascular endothelial growth factor receptor 2 (Homo sapiens) (UniProt P35968); experiment: BSK_4H_VEGFRII: BioMAP Diversity Plus: 4H Assay for Vascular endothelial growth factor receptor 2 (VEGFR2) Biomarker Activity (AID 2283031); conditions: primary human endothelial cells (HUVEC); actives raise or lower the signal;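 for AC50: cell-surface VEGFR2 protein level quantified by ELISA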
In short: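 HUVEC (human primary), 4H system; 24 h post-dose; VEGFRII by ELISA; bidirectional curve fit vs DMSO baseline; gain or loss of signal scored.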

[10] = read-out: Human Leukocyte Antigen - DR isotype (HLADR), HLA-DRA (gene 3122); experiment: BSK_BE3C_HLADR: BioMAP Diversity Plus: BE3C Assay for Human Leukocyte Antigen - DR isotype (HLADR) Biomarker Activity (AID 2283032); conditions: primary human bronchial epithelial cells; actives raise or lower the signal
In short: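 Chemicals are dosed onto BE3C bronchial epithelial cultures of human origin and left 24 h. HLA-DR is then measured by ELISA, and the endpoint is fitted in both directions using DMSO as the activity baseline.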

[11] = read-out: Vascular cell adhesion molecule 1 (VCAM1), VCAM1 (gene 7412); experiment: BSK_4H_VCAM1: BioMAP Diversity Plus: 4H Assay for Vascular cell adhesion molecule 1 (VCAM1) Biomarker Activity (AID 2283033); conditions: primary human endothelial cells (HUVEC); actives raise or lower the signal
In short: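 Chemicals are added to primary human umbilical vein endothelial cells. After 24 h, VCAM-1 levels are measured by ELISA. Values come from bidirectional fitting referenced to DMSO.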

[12] = read-out: Interferon-gamma inducible Protein 10 (IP10), CXCL10 (gene 3627); experiment: BSK_BE3C_IP10: BioMAP Diversity Plus: BE3C Assay for Interferon-gamma inducible Protein 10 (IP10) Biomarker Activity (AID 2283034); conditions: primary human bronchial epithelial cells; actives raise or lower the signal
In short: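 IP-10 quantified by ELISA serves as the endpoint. Cells: primary human bronchial epithelium, read 24 h after compound addition. Activity is derived by bidirectional fitting with DMSO as negative control.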

[13] = read-out: Monokine induced gamma interferon (MIG), CXCL9 (gene 4283); experiment: BSK_BE3C_MIG: BioMAP Diversity Plus: BE3C Assay for Monokine induced gamma interferon (MIG) Biomarker Activity (AID 2283035); conditions: primary human bronchial epithelial cells; actives raise or lower the signal
In short: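 Dose cells (human primary bronchial epithelial), incubate 24 h, quantify MIG by ELISA, then fit concentration–response in both directions relative to DMSO control.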

[14] = read-out: Transforming growth factor beta 1 (TGFb1), TGFB1 (gene 7040); experiment: BSK_BE3C_TGFb1: BioMAP Diversity Plus: BE3C Assay for Transforming growth factor beta 1 (TGFb1) Biomarker Activity (AID 2283036;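 note: TGF-b1 protein level measured by ELISA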); conditions: primary human bronchial epithelial cells; actives raise or lower the signal
In short: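 Bronchial epithelial primary cells are treated with test chemical, then TGF-b1 is quantified by ELISA after 24 hours. Values derive from bidirectional fitting against DMSO, with cytotoxicity checked by SRB staining in parallel cultures.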

[15] = read-out: Urokinase-type plasminogen activator receptor (uPAR), PLAUR (gene 5329); experiment: BSK_BE3C_uPAR: BioMAP Diversity Plus: BE3C Assay for Urokinase-type plasminogen activator receptor (uPAR) Biomarker Activity (AID 2283039); conditions: primary human bronchial epithelial cells; actives raise or lower the signal
In short: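 Steps: dose human primary bronchial epithelial cells, incubate 24 h, measure uPAR by ELISA, then fit gain- or loss-of-signal response bidirectionally relative to DMSO.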

[16] = read-out: Interleukin-6 (IL6), IL6 (gene 3569); experiment: BSK_CASM3C_IL6: BioMAP Diversity Plus: CASM3C Assay for Interleukin-6 (IL6) Biomarker Activity for (AID 2283040); conditions: primary human coronary artery smooth muscle cells; actives raise or lower the signal
[17] = read-out: Tissue plasminogen activator (tPA), PLAT (gene 5327); experiment: BSK_BE3C_tPA: BioMAP Diversity Plus: BE3C Assay for Tissue plasminogen activator (tPA) Biomarker Activity (AID 2283041); conditions: primary human bronchial epithelial cells; actives raise or lower the signal;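 note: tPA level quantified by ELISA one day after compound addition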
In short: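 Gain- or loss-of-signal in tPA, measured by ELISA, derived by bidirectional fitting against DMSO. Cells: human primary bronchial epithelial; read at 24 h after chemical dosing.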

[18] = read-out: Interleukin-8 (IL8), CXCL8 (gene 3576); experiment: BSK_CASM3C_IL8: BioMAP Diversity Plus: CASM3C Assay for Interleukin-8 (IL8) Biomarker Activity (AID 2283042); conditions: primary human coronary artery smooth muscle cells; actives raise or lower the signal;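 note: IL-8 protein level quantified by ELISA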
[19] = read-out: Human Leukocyte Antigen - DR isotype (HLADR), HLA-DRA (gene 3122); experiment: BSK_CASM3C_HLADR: BioMAP Diversity Plus: CASM3C Assay for Human Leukocyte Antigen - DR isotype (HLADR) Biomarker Activity (AID 2283043); conditions: primary human coronary artery smooth muscle cells; actives raise or lower the signal;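 note: cell-surface HLA-DR protein level quantified by ELISA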
[20] = target: human Vitamin D Receptor (VDR), VDR (gene 7421) (UniProt P11473); experiment: ATG_VDR_TRANS: Attagene TRANS-FACTORIAL HepG2 Assay for human Vitamin D Receptor (VDR) (AID 2283022; active = hit-call score of the fitted dose curve at least 0.9, where 1 is the maximum)
In short: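 RT-PCR/capillary electrophoresis read-out of reporter mRNA induction in transiently transfected HepG2; 24 h dosing; chimeric NR-Gal4 (TRANS format); gain-of-signal fit against DMSO baseline.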

Measured: AC50

Sequence of human Vitamin D Receptor (VDR), VDR (gene 7421) (P11473 whole entry, looked up, the tested form may be a part): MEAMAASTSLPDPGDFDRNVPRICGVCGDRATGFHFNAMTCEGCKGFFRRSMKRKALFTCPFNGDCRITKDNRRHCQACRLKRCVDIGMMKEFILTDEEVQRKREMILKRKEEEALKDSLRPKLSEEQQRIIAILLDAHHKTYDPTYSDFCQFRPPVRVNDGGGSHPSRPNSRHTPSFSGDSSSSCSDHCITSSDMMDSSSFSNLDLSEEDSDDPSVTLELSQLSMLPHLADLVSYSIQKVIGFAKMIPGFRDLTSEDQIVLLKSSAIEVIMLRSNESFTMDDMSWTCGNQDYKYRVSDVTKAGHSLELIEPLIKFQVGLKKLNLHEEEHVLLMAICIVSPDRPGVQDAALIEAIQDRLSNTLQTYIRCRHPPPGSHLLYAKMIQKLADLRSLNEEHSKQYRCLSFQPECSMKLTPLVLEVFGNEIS

CC1OC1C1CCC2(C)OC2C1 (stereo not drawn)
active: [8] 0.0907 µM
not listed: [20]
inactive: all other assays above

C=CC(=O)OCC(Br)CBr (stereo not drawn)
active: [1] 33 µM | [3] 16.6 µM | [4] 20 µM | [5] 31.6 µM | [8] 32.4 µM | [9] 37 µM | [10] 14.4 µM | [11] 20 µM | [12] 23.3 µM | [13] 31.4 µM | [16] 26 µM | [18] 30.4 µM | [19] 11.1 µM
inactive: [2] | [6] | [7] | [14] | [15] | [17]

N#[N+]c1ccc2c(S(=O)(=O)[O-])cccc2c1O
inactive: all assays above

C=CCOCC(O)CCl (stereo not drawn)
inactive: all assays above

CCOc1nc(F)cc2nc(S(=O)(=O)Nc3c(Cl)cccc3C(=O)OC)nn12
inactive: all assays above

C#CC1(O)CC[C@H]2[C@@H]3CCC4=CCCC[C@@H]4[C@H]3CC[C@@]21C (stereo partly drawn)
active: [1] 12.9 µM | [2] 36.4 µM | [3] 8.8 µM | [4] 11.4 µM | [5] 8.54 µM | [6] 29.9 µM | [7] 12 µM | [8] 20 µM | [10] 33.3 µM | [11] 15.1 µM | [12] 34.8 µM | [13] 36 µM | [15] 20 µM | [16] 6.06 µM | [18] 32.8 µM | [19] 34.8 µM
inactive: [20] | [9] | [14] | [17]

CCO[Si](CCCN=C=O)(OCC)OCC
inactive: all assays above

O=c1c2ccccc2oc2ccccc12
active: [2] 0.139 µM
not listed: [20]
inactive: all other assays above

C/C=C\C/C=C/CCCCCCCCOC(C)=O
active: [4] 20 µM | [5] 12.7 µM | [10] 25.7 µM | [11] 29.3 µM | [12] 20 µM | [19] 20 µM
inactive: all other assays above

C=CC=CC=CCCCCC
active: [10] 5 µM | [12] 5 µM | [19] 5 µM
not listed: [20]
inactive: all other assays above

O=C(c1ccc(O)cc1)c1ccc(O)cc1O
inactive: [1] | [2] | [4] | [5] | [6] | [7] | [8] | [9] | [10] | [11] | [12] | [13] | [15] | [16] | [17] | [18] | [19]
active: [2] 12.9 µM | [8] 9.72 µM | [10] 20 µM

C=C[Si](OC(C)=O)(OC(C)=O)OC(C)=O
not listed: [3] | [14] | [20]
inactive: all other assays above
